# Experimental data published in the supplement of paper PMC10037445.
# Whole data set: some 2,900 compounds, median “NF-kB SEAP reporter activity, fold change vs agonist alone” near 0.99, cut for the highest 2% near 2.6. The sample as a whole holds a higher share of the highest values than the screen did.
# Assays:
# RAW-Dual [1] = assay: NF-kB SEAP reporter activity, fold change vs agonist alone; higher = enhanced NF-kB activity; settings: library stock concentration (final ~1000-fold dilution): 10 mM, cytotoxicity flag (confluency mask): not cytotoxic
# Outline: (§1)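 After 50 nL of library stock was delivered by pin tool to RAW-Dual macrophages (50,000 cells/well, DMEM, 384-well plates), a PRR agonist was added 1 h later and the plates were kept at 37 °C, 5% CO2. Twenty hours later, IRF was read from supernatant by QuantiLuc luminescence and NF-κB by QuantiBlue absorbance at 620 nm. Reporter activity is stated as fold change over agonist-alone wells. Wells with IncuCyte confluency under 70% of agonist controls in both mask sets were counted as cytotoxic.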
# RAW-Dual [2] = assay: NF-kB SEAP reporter activity, fold change vs agonist alone; cytotoxicity flag (confluency mask): not cytotoxic; higher = enhanced NF-kB activity
# Outline: as §1
# RAW-Dual [3] = assay: NF-kB SEAP reporter activity, fold change vs agonist alone; cytotoxicity flag (confluency mask): cytotoxic (confluency <70% of control); higher = enhanced NF-kB activity
# Outline: as §1
# [4] = agonist: ODN 1826 (TLR9) 0.5 ug/mL
# [5] = agonist: Pam2CSK4 (TLR2/6) 0.1 ug/mL
# [6] = agonist: Pam3CSK4 (TLR2/1) 0.1 ug/mL
structure (smiles),measurement,setting,value
CC1OC(OC2C(Oc3cc(O)c(C(=O)CCc4ccc(O)cc4)c(O)c3)OC(CO)C(O)C2O)C(O)C(O)C1O (stereo not drawn),NF-kB SEAP reporter activity,RAW-Dual [1]; agonist: Imiquimod (TLR7) […],0.957
same,NF-kB SEAP reporter activity,RAW-Dual [1]; agonist: MPLA (TLR4) […],1.03
CC1OC(OC2C(Oc3cc(O)c(C(=O)CCc4ccc(O)cc4)c(O)c3)OC(CO)C(O)C2O)C(O)C(O)C1O (stereo not drawn) (library stock concentration (final ~1000-fold dilution): 10 mM),NF-kB SEAP reporter activity,RAW-Dual [2]; agonist: LPS (TLR4) 0.1 ug/mL,0.867
same,NF-kB SEAP reporter activity,RAW-Dual [2]; [4],0.991
same,NF-kB SEAP reporter activity,RAW-Dual [2]; [5],0.784
same,NF-kB SEAP reporter activity,RAW-Dual [2]; [6],1.06
O=c1c(-c2ccc(O)cc2)coc2cc(OC3OC(CO)C(O)C(O)C3O)ccc12 (stereo not drawn),NF-kB SEAP reporter activity,RAW-Dual [1]; agonist: Imiquimod (TLR7) […],1.08
same,NF-kB SEAP reporter activity,RAW-Dual [1]; agonist: MPLA (TLR4) […],1.08
O=c1c(-c2ccc(O)cc2)coc2cc(OC3OC(CO)C(O)C(O)C3O)ccc12 (stereo not drawn) (library stock concentration (final ~1000-fold dilution): 10 mM),NF-kB SEAP reporter activity,RAW-Dual [2]; agonist: LPS (TLR4) 0.1 ug/mL,1.62
same,NF-kB SEAP reporter activity,RAW-Dual [2]; [4],1.17
same,NF-kB SEAP reporter activity,RAW-Dual [2]; [5],1.25
same,NF-kB SEAP reporter activity,RAW-Dual [2]; [6],1.38
CN(CC(=O)N(Cc1ccc(C2CCCCC2)cc1)c1ccc(C(=O)NO)cc1)S(=O)(=O)c1c(F)c(F)c(F)c(F)c1F,NF-kB SEAP reporter activity,RAW-Dual [1]; agonist: Imiquimod (TLR7) […],1.3
same,NF-kB SEAP reporter activity,RAW-Dual [1]; agonist: MPLA (TLR4) […],1.02
CN(CC(=O)N(Cc1ccc(C2CCCCC2)cc1)c1ccc(C(=O)NO)cc1)S(=O)(=O)c1c(F)c(F)c(F)c(F)c1F (library stock concentration (final ~1000-fold dilution): 10 mM),NF-kB SEAP reporter activity,RAW-Dual [2]; agonist: LPS (TLR4) 0.1 ug/mL,0.324
same,NF-kB SEAP reporter activity,RAW-Dual [2]; [4],1.53
same,NF-kB SEAP reporter activity,RAW-Dual [2]; [5],0.374
same,NF-kB SEAP reporter activity,RAW-Dual [2]; [6],0.284
CNCc1ccc(-c2cc(-c3nc(-c4ccc(S(=O)(=O)C(C)C)cc4)cnc3N)on2)cc1,NF-kB SEAP reporter activity,RAW-Dual [1]; agonist: Imiquimod (TLR7) […],0.858
same,NF-kB SEAP reporter activity,RAW-Dual [1]; agonist: MPLA (TLR4) […],0.98
CS(=O)(=O)O.Cc1ccc(NC(=O)c2ccc(CN3CCN(C)CC3)cc2)cc1Nc1nccc(-c2cccnc2)n1 (library stock concentration (final ~1000-fold dilution): 10 mM),NF-kB SEAP reporter activity,RAW-Dual [3]; agonist: LPS (TLR4) 0.1 ug/mL,1.29
same,NF-kB SEAP reporter activity,RAW-Dual [3]; [4],0.201
same,NF-kB SEAP reporter activity,RAW-Dual [3]; [5],1.13
same,NF-kB SEAP reporter activity,RAW-Dual [3]; [6],1.25
CS(=O)(=O)c1ccc(-c2cnc(N)c(C(=O)Nc3ccccc3)n2)cc1,NF-kB SEAP reporter activity,RAW-Dual [1]; agonist: Imiquimod (TLR7) […],1.45
same,NF-kB SEAP reporter activity,RAW-Dual [1]; agonist: MPLA (TLR4) […],2.21
CS(=O)(=O)c1ccc(-c2cnc(N)c(C(=O)Nc3ccccc3)n2)cc1 (library stock concentration (final ~1000-fold dilution): 10 mM),NF-kB SEAP reporter activity,RAW-Dual [2]; agonist: LPS (TLR4) 0.1 ug/mL,4.61
same,NF-kB SEAP reporter activity,RAW-Dual [2]; [4],0.67
same,NF-kB SEAP reporter activity,RAW-Dual [2]; [5],1.02
same,NF-kB SEAP reporter activity,RAW-Dual [2]; [6],1.48
CS(=O)(=O)c1ccc(C(=O)Nc2ccc(Cl)c(-c3ccccn3)c2)c(Cl)c1 (library stock concentration (final ~1000-fold dilution): 10 mM),NF-kB SEAP reporter activity,RAW-Dual [2]; agonist: LPS (TLR4) 0.1 ug/mL,1.19
same,NF-kB SEAP reporter activity,RAW-Dual [2]; [4],1.4
same,NF-kB SEAP reporter activity,RAW-Dual [2]; [5],0.898
same,NF-kB SEAP reporter activity,RAW-Dual [2]; [6],1.01
CN1CCN(S(=O)(=O)c2ccc(-c3cnc(N)c(C(=O)Nc4cccnc4)n3)cc2)CC1,NF-kB SEAP reporter activity,RAW-Dual [1]; agonist: Imiquimod (TLR7) […],1.5
same,NF-kB SEAP reporter activity,RAW-Dual [1]; agonist: MPLA (TLR4) […],2.5
CC(C)(C)c1ccc(S(=O)(=O)NCc2ccc(C(=O)Nc3cccnc3)cc2)cc1,NF-kB SEAP reporter activity,RAW-Dual [1]; agonist: Imiquimod (TLR7) […],0.865
same,NF-kB SEAP reporter activity,RAW-Dual [1]; agonist: MPLA (TLR4) […],0.908
